# Source: PubChem BioAssay AID435030 (The Scripps Research Institute Molecular Screening Center, 2010)
# Screen size: about 330,000 compounds; about 940 (0.28%) were called active. The sample as a whole holds a higher share of actives than the screen did. A number with no mark means an inactive call. No stated cut-off is given here; in the data, active means inhibition above about 12%; inactive means the rest.
# Experiment: reduced growth of AddAB-expressing E. coli cells – absorbance, AddAB inhibitor project, primary screen (AID 435030);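 further: 0% = vehicle wells of infected cells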
# Details: E. coli expressing H. pylori AddAB, at 11.9 µM, hits give high values
row,SMILES,inhibition
1,Cc1ncoc1C(=O)NCCC(c1ccccc1)c1ccccc1,0.08%
2,S=c1[nH]nc(-c2ccc(Cl)cc2)n1CC1CCCO1 (stereo unspecified),0.6%
3,O=C(CCS(=O)(=O)c1ccccc1)Nc1nc2c(s1)CCCC2,-2.56%
4,O=C(CCNC(=O)c1ccccc1)NN=Cc1ccc(Br)o1,-1.39%
5,O=C(CSc1ccc(-c2ccccn2)nn1)Nc1ccccc1,12.4% (active)
6,Nc1nonc1-n1nnc(C(=O)N/N=C/c2cc(Br)ccc2O)c1CSC1=NCCS1,17.5% (active)
7,CN1CCN(c2cc3c(cc2F)c(=O)c(C(=O)O)cn3CCF)CC1,98.6% (active)
8,CCn1c(=O)c([N+](=O)[O-])c(NCc2ccc3c(c2)OCO3)c2ccccc21,-0.08%
9,CCCCOc1ccc(Cl)cc1CSc1nncn1N,0.43%
10,Cc1cc(=O)n2nc(N3CCCC(C(=O)NCCC4=CCCCC4)C3)sc2n1 (stereo unspecified),0.49%
11,CCCCNC(=O)c1cn(CC)c2cc(N3CCN(C(=O)c4ccco4)CC3)c(F)cc2c1=O,11.8%
12,O=C(NNC(=O)C1CCCC1)c1ccc(F)cc1,-2.96%
13,CCCc1nnc(SCC(=O)Nc2ccc(C(=O)OCC)cc2)o1,2.66%
14,FC(F)(F)c1ccc2nnc(-c3c(Cl)cccc3Cl)n2c1,2.64%
15,Cc1nnc(NC2=NCCCCC2)o1,0.25%
16,Oc1cccc(/C=N/Nc2ccc(Cl)nn2)c1O,13.3% (active)
17,COc1ccc(CCNC(=O)/C(C#N)=C2\N=C(NC(=O)c3cccs3)c3ccccc32)cc1,3.86%
18,CCOc1ccc(NC(=O)CN(C)C(=O)Cc2sc(C)nc2-c2ccc(F)cc2)cc1OCC,1.75%
19,O=C(COC(=O)c1ccc([N+](=O)[O-])o1)NC12CC3CC(CC(C3)C1)C2,2.74%
20,C=C1c2c(Cl)ccc(O)c2C(O)=C2C(=O)[C@]3(O)C(O)=C(C(N)=O)C(=O)[C@@H](N(C)C)[C@@H]3[C@@H](O)C12 (stereo partly specified),103% (active)
21,CC(=O)NC(=S)Nc1ccc(NC(=S)NC(=O)c2ccc([N+](=O)[O-])cc2)cc1,-0.43%
22,Cc1ccc(COc2ccc(C(=O)NN)cc2)cc1,3%
23,O=C1N[C@H](Cc2ccccc2)C(=O)N[C@H]1Cc1cn(S(=O)(=O)c2ccccc2)c2ccccc12,3.88%
24,O=C(OCC(=O)N1CCN(C(=O)c2ccco2)CC1)c1c(Cl)cccc1Cl,1.58%
25,CCOC(=O)c1cnc(-n2nc(C)cc2C)nc1NNc1cc(C)nc(-c2ccccc2)n1,1.33%
26,CNc1ccc(SC#N)cc1,3.2%
